# Paper PMC7862700, “An all-to-all approach to the identification of sequence-specific readers for epigenetic DNA modifications on cytosine”
# Legend:
# Experiment in all cases: DAPPL (digital affinity profiling via proximity ligation, sequencing); 10 mM Tris-HCl pH 7.5, 50 mM NaCl, 1 mM DTT, 4% glycerol, room temperature, 30 min; GST-TFs on glutathione beads, 16-mer random dsDNA library, 0.1% formaldehyde crosslink after washing; high values mean tight binding
# FLI1 = target: T1, FLI1 (Homo sapiens, UniProt Q01543 1-452); conditions: protein: recombinant; tags: N-terminal GST; dsDNA, one strand shown
# T1 sequence: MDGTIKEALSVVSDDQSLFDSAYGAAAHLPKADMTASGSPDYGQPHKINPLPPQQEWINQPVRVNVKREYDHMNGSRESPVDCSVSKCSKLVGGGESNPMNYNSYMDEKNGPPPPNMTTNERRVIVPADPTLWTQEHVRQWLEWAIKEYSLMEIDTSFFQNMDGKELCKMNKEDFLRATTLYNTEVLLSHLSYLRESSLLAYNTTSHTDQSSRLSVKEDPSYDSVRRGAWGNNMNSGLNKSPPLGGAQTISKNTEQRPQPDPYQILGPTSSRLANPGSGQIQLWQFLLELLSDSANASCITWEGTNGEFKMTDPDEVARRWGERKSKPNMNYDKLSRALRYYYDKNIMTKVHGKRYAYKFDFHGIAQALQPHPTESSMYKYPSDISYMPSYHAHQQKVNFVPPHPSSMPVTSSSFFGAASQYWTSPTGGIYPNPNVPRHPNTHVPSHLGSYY
# Outline: (§1)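 GST fusions of human transcription factors were expressed in yeast and captured with glutathione beads. Once given DNA barcodes and pooled alongside a tag-only sample, they were incubated for 30 min at room temperature with 200 nmole of a random double-stranded 16-mer DNA library in Tris/NaCl/DTT/glycerol buffer, then washed, crosslinked (0.1% formaldehyde), proximity-ligated, PCR-amplified and sequenced on an Illumina NextSeq500. The binding signal of each hexamer is its read frequency for a factor divided by its frequency for the tag-only sample.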
# ELK1 = target: T2, ELK1 (Homo sapiens, UniProt P19419 1-428); conditions: protein: recombinant; tags: N-terminal GST; dsDNA, one strand shown
# T2 sequence: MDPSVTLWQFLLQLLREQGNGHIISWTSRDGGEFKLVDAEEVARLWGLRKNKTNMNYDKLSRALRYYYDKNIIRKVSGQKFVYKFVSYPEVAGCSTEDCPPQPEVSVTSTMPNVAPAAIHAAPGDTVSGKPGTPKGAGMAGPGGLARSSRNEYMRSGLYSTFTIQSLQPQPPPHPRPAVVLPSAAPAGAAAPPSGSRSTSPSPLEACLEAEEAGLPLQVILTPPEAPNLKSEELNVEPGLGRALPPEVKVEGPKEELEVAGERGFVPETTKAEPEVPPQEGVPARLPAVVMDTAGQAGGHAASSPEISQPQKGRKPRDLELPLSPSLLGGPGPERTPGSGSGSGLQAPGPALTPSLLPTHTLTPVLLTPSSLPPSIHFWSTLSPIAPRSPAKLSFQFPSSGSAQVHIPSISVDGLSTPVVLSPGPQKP
# Outline: as §1
# GABPA = target: T3, GABPA (Homo sapiens, UniProt Q06546 1-454); conditions: protein: recombinant; tags: N-terminal GST; dsDNA, one strand shown
# T3 sequence: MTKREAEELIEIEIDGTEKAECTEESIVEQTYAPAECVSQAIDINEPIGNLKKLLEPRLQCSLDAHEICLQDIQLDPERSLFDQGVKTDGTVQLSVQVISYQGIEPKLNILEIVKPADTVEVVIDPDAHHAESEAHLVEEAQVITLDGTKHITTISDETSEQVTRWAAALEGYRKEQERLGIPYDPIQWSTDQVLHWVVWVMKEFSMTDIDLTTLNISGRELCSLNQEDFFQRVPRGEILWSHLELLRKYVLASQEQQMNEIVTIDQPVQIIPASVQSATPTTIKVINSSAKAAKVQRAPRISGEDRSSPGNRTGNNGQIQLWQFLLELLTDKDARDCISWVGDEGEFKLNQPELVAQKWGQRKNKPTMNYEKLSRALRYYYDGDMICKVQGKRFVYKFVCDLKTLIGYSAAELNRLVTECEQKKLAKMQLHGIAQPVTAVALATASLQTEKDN
# Outline: as §1
# ERG = target: T4, ERG (Homo sapiens, UniProt P11308 1-479); conditions: protein: recombinant; tags: N-terminal GST; dsDNA, one strand shown
# T4 sequence: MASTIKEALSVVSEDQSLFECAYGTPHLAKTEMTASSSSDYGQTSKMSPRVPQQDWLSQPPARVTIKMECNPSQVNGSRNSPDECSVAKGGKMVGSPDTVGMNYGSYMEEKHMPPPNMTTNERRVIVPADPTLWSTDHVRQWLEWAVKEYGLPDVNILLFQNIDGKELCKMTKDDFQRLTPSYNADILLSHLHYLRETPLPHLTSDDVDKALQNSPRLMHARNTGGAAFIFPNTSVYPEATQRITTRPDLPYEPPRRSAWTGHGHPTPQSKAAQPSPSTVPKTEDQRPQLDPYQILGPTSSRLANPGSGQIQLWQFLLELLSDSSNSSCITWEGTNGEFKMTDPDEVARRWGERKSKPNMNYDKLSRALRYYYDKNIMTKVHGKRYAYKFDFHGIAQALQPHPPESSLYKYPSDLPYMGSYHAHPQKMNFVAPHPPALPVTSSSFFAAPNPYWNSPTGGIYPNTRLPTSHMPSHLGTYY
# Outline: as §1
# ELF1 = ELF1 (Homo sapiens, UniProt P32519 1-619); conditions: protein: recombinant; tags: N-terminal GST; dsDNA, one strand shown
# Outline: as §1
# EHF = target: T5, EHF (Homo sapiens, UniProt Q9NZC4 1-300); conditions: protein: recombinant; tags: N-terminal GST; dsDNA, one strand shown
# T5 sequence: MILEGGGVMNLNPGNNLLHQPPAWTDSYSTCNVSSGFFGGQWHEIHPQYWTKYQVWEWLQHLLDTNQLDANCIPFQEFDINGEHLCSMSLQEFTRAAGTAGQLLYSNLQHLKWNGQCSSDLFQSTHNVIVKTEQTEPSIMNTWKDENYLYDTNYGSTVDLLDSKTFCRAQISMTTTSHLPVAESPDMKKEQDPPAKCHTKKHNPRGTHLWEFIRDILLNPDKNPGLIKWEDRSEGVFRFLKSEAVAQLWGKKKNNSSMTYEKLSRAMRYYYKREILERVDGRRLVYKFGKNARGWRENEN
# Outline: as §1
# SPI1 = SPI1 (Homo sapiens, UniProt P17947 1-270); conditions: protein: recombinant; tags: N-terminal GST; dsDNA, one strand shown
# Outline: as §1
# SPIB = SPIB (Homo sapiens, UniProt Q01892 1-262); conditions: protein: recombinant; tags: N-terminal GST; dsDNA, one strand shown
# Outline: as §1
# ELK3 = target: T6, ELK3 (Homo sapiens, UniProt P41970 1-407); conditions: protein: recombinant; tags: N-terminal GST; dsDNA, one strand shown
# T6 sequence: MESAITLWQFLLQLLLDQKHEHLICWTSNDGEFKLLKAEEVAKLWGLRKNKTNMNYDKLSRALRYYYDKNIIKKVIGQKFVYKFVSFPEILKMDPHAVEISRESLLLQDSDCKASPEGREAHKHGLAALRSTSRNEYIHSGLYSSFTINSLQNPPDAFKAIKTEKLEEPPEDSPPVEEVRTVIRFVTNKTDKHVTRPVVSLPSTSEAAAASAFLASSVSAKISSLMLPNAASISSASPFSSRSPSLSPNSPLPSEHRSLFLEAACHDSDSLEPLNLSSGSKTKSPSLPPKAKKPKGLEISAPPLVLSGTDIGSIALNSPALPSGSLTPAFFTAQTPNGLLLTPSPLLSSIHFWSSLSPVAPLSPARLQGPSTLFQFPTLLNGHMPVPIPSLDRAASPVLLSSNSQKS
# Outline: as §1
# FEV = target: T7, FEV (Homo sapiens, UniProt Q99581 1-238); conditions: protein: recombinant; tags: N-terminal GST; dsDNA, one strand shown
# T7 sequence: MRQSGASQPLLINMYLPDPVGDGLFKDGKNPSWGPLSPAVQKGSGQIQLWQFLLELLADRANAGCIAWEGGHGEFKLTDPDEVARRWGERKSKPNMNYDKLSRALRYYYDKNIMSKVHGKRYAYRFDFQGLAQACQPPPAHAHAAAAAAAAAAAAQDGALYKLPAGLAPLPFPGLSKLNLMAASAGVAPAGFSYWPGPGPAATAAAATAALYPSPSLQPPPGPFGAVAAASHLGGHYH
# Outline: as §1
# ETV5 = ETV5 (Homo sapiens, UniProt P41161 1-510); conditions: protein: recombinant; tags: N-terminal GST; dsDNA, one strand shown
# Outline: as §1
# HSF1 = HSF1 (Homo sapiens, UniProt Q00613 1-529); conditions: protein: recombinant; tags: N-terminal GST; chain copies: 3; dsDNA, one strand shown
# Outline: as §1
# SPIC = target: T8, SPIC (Homo sapiens, UniProt Q8N5J4 1-248); conditions: protein: recombinant; tags: N-terminal GST; dsDNA, one strand shown
# T8 sequence: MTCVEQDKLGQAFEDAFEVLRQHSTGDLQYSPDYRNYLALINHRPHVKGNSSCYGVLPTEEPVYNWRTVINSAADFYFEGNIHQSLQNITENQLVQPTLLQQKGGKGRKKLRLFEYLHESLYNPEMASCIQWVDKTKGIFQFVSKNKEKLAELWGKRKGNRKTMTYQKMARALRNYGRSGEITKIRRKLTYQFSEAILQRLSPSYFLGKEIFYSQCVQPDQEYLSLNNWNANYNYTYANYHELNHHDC
# Outline: as §1
# ELF4 = ELF4 (Homo sapiens, UniProt Q99607 1-663); conditions: protein: recombinant; tags: N-terminal GST; dsDNA, one strand shown
# Outline: as §1
# ELK4 = target: T9, ELK4 (Homo sapiens, UniProt P28324-2 1-405); conditions: protein: recombinant; tags: N-terminal GST; dsDNA, one strand shown
# T9 sequence: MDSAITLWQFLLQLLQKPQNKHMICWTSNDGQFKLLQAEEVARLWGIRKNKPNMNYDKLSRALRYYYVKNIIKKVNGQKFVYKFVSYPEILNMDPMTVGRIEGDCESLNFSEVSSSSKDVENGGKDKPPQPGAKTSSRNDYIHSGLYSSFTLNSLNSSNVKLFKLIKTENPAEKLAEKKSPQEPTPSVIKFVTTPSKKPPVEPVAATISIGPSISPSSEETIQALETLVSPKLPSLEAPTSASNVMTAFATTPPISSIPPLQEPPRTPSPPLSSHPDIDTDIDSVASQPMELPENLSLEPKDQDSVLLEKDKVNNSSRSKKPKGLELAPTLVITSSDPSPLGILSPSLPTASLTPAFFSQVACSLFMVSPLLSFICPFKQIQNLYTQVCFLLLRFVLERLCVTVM
# Outline: as §1
# ETV2 = target: T10, ETV2 (Homo sapiens, UniProt O00321 1-342); conditions: protein: recombinant; tags: N-terminal GST; dsDNA, one strand shown
# T10 sequence: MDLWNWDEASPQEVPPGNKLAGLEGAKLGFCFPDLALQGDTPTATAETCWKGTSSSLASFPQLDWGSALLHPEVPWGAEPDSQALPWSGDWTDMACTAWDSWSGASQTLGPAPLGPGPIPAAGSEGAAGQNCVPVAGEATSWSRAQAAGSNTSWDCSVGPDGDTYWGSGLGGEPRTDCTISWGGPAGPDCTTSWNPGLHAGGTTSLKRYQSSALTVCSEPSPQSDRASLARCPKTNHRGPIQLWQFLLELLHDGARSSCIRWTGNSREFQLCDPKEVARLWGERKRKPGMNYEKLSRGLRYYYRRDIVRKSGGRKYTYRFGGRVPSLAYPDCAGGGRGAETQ
# Outline: as §1
# ELF3 = target: T11, ELF3 (Homo sapiens, UniProt P78545 1-371); conditions: protein: recombinant; tags: N-terminal GST; dsDNA, one strand shown
# T11 sequence: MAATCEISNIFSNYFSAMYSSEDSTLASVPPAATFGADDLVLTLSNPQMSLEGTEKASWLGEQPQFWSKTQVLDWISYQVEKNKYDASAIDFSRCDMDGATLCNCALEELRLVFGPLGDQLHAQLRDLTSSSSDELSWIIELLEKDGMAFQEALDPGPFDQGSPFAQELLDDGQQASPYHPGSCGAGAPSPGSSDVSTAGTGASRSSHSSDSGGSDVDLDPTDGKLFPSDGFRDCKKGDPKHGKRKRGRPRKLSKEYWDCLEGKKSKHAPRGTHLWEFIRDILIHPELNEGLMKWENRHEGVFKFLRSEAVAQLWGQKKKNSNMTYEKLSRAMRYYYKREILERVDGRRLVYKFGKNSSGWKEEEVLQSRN
# Outline: as §1
# CRX = CRX (Homo sapiens, UniProt O43186 1-299); conditions: protein: recombinant; tags: N-terminal GST; dsDNA, one strand shown
# Outline: as §1
# ETV1 = ETV1 (Homo sapiens, UniProt P50549 1-477); conditions: protein: recombinant; tags: N-terminal GST; dsDNA, one strand shown
# Outline: as §1
# Sequence of SPIB (Q01892 whole entry): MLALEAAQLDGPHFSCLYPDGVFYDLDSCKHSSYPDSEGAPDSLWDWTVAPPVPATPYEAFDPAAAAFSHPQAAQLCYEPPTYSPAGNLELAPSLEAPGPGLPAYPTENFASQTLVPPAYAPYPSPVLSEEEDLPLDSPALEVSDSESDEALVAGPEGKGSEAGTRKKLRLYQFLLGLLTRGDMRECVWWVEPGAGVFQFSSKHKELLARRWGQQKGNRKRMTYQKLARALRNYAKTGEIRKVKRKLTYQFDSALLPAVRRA
# Sequence of ETV5 (P41161 whole entry): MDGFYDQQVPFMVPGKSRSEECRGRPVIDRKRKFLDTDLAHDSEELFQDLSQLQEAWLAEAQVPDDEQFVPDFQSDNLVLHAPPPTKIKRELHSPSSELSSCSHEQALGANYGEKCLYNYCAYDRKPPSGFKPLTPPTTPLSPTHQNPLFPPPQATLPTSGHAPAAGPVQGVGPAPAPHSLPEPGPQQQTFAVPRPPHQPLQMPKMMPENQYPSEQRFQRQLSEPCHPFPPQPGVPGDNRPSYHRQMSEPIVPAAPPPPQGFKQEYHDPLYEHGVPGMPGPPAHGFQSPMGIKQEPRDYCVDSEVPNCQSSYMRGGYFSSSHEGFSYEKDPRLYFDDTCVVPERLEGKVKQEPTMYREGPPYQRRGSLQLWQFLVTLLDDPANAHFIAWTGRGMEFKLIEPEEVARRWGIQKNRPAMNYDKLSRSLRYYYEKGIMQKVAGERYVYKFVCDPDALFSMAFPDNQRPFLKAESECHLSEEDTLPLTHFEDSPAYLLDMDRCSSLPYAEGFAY
# Sequence of ELF4 (Q99607 whole entry): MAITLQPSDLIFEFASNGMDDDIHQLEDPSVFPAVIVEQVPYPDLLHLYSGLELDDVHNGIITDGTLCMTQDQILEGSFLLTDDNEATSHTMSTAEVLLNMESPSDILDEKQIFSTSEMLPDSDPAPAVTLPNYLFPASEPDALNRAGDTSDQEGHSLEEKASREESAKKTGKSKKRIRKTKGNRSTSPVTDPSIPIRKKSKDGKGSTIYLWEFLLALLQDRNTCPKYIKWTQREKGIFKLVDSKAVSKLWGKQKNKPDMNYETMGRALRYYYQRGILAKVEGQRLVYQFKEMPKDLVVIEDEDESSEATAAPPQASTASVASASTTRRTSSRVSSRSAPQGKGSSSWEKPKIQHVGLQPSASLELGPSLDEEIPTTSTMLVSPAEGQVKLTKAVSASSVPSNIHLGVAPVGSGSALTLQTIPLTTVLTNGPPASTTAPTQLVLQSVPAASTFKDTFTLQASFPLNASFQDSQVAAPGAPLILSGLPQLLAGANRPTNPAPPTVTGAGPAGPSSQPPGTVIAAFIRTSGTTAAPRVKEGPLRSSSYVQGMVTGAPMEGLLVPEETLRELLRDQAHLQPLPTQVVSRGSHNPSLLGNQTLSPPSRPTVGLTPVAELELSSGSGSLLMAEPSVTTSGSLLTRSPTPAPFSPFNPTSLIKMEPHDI
# Sequence of ETV1 (P50549 whole entry): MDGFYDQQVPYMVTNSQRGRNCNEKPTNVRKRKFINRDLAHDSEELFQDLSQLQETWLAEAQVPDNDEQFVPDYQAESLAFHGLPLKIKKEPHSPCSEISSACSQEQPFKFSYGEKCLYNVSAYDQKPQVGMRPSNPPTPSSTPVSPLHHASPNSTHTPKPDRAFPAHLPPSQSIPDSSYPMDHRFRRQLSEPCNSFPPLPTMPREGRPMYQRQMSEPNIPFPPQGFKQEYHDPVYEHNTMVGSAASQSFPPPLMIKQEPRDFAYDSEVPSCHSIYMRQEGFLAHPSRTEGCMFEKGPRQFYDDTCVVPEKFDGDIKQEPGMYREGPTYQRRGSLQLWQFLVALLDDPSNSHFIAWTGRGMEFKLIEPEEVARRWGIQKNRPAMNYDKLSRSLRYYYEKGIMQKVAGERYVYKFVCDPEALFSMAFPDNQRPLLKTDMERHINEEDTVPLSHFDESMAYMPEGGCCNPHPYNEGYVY
# Sequence of HSF1 (Q00613 whole entry): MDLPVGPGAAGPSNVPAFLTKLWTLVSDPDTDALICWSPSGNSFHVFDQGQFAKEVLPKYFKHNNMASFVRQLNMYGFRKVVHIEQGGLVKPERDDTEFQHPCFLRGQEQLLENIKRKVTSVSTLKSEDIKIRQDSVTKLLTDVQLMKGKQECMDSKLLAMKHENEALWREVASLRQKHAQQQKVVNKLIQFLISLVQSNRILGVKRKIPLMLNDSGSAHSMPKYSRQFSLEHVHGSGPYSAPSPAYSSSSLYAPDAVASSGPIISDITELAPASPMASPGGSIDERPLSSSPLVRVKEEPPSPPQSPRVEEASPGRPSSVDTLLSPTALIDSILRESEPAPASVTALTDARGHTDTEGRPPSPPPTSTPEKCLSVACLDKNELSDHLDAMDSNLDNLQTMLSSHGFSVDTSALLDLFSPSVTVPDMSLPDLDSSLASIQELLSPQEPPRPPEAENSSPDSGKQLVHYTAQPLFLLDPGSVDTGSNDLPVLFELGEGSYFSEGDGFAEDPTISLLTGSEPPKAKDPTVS
# Sequence of CRX (O43186 whole entry): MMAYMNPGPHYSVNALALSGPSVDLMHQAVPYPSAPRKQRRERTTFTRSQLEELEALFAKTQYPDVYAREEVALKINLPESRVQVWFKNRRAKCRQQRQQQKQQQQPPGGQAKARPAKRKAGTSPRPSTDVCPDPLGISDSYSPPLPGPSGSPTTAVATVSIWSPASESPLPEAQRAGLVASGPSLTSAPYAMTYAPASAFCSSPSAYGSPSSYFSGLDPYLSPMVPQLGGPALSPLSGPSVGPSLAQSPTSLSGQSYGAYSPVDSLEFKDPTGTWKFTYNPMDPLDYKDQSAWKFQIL
# Sequence of ELF1 (P32519 whole entry): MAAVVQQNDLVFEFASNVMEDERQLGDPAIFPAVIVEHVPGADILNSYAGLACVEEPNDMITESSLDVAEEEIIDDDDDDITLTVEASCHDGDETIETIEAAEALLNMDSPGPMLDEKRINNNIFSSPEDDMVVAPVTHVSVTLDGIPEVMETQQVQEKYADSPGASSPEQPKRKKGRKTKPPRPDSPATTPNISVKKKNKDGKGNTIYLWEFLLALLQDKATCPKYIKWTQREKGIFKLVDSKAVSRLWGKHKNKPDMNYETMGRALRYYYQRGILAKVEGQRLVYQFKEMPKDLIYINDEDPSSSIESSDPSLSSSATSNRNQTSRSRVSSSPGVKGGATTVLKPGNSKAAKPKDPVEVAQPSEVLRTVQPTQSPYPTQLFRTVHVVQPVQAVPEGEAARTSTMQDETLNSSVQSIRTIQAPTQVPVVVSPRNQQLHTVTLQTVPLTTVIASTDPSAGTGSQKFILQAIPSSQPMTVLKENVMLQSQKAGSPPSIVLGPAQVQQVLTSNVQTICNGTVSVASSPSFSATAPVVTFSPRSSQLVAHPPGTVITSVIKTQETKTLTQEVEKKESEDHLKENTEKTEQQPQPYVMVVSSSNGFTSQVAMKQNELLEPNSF
sequence,measurement,setting,value
TTTCAA,binding signal,FLI1,"1.24 fold enrichment (6-mer frequency, TF over GST control)"
same,binding signal,ELK1,"1.23 fold enrichment (6-mer frequency, TF over GST control)"
same,binding signal,GABPA,"1.31 fold enrichment (6-mer frequency, TF over GST control)"
same,binding signal,ERG,"1.25 fold enrichment (6-mer frequency, TF over GST control)"
same,binding signal,ELF1,"1.3 fold enrichment (6-mer frequency, TF over GST control)"
same,binding signal,EHF,"1.3 fold enrichment (6-mer frequency, TF over GST control)"
same,binding signal,SPI1,"1.32 fold enrichment (6-mer frequency, TF over GST control)"
same,binding signal,SPIB,"1.37 fold enrichment (6-mer frequency, TF over GST control)"
same,binding signal,ELK3,"1.33 fold enrichment (6-mer frequency, TF over GST control)"
same,binding signal,FEV,"1.34 fold enrichment (6-mer frequency, TF over GST control)"
same,binding signal,ETV5,"1.29 fold enrichment (6-mer frequency, TF over GST control)"
same,binding signal,HSF1,"1.23 fold enrichment (6-mer frequency, TF over GST control)"
same,binding signal,SPIC,"1.33 fold enrichment (6-mer frequency, TF over GST control)"
same,binding signal,ELF4,"1.34 fold enrichment (6-mer frequency, TF over GST control)"
same,binding signal,ELK4,"1.29 fold enrichment (6-mer frequency, TF over GST control)"
same,binding signal,ETV2,"1.32 fold enrichment (6-mer frequency, TF over GST control)"
same,binding signal,ELF3,"1.33 fold enrichment (6-mer frequency, TF over GST control)"
same,binding signal,CRX,"1.34 fold enrichment (6-mer frequency, TF over GST control)"
same,binding signal,ETV1,"1.33 fold enrichment (6-mer frequency, TF over GST control)"
